Reference: the supplement of paper PMC12067093, “Discovery and optimisation of a covalent ligand for TRIM25 and its application to targeted protein ubiquitination” (Chemical Science, 2025)
Of roughly 21,000 targets only a part is listed; those with the largest changes were picked by preference.

The targets below were run with Cc1cc(ccc1-c1ccccc1)C(=O)N1CCCN(CC1)C(=O)CCl [compound 10] (assay: probe-labelled cysteine peptide fold change vs DMSO (competition) (log2 fold change); higher = less target engagement (more negative = stronger competition)). Details: 10 µM; THP-1; incubation time: 4 h.
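Further: competitive profiling in live THP-1 cells: cysteine peptides tagged with an iodoacetamide desthiobiotin (IA-DTB) probe, intensity after compound treatment relative to DMSO-treated cells.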

Chain of UniProt P41252 (P41252 whole entry, looked up): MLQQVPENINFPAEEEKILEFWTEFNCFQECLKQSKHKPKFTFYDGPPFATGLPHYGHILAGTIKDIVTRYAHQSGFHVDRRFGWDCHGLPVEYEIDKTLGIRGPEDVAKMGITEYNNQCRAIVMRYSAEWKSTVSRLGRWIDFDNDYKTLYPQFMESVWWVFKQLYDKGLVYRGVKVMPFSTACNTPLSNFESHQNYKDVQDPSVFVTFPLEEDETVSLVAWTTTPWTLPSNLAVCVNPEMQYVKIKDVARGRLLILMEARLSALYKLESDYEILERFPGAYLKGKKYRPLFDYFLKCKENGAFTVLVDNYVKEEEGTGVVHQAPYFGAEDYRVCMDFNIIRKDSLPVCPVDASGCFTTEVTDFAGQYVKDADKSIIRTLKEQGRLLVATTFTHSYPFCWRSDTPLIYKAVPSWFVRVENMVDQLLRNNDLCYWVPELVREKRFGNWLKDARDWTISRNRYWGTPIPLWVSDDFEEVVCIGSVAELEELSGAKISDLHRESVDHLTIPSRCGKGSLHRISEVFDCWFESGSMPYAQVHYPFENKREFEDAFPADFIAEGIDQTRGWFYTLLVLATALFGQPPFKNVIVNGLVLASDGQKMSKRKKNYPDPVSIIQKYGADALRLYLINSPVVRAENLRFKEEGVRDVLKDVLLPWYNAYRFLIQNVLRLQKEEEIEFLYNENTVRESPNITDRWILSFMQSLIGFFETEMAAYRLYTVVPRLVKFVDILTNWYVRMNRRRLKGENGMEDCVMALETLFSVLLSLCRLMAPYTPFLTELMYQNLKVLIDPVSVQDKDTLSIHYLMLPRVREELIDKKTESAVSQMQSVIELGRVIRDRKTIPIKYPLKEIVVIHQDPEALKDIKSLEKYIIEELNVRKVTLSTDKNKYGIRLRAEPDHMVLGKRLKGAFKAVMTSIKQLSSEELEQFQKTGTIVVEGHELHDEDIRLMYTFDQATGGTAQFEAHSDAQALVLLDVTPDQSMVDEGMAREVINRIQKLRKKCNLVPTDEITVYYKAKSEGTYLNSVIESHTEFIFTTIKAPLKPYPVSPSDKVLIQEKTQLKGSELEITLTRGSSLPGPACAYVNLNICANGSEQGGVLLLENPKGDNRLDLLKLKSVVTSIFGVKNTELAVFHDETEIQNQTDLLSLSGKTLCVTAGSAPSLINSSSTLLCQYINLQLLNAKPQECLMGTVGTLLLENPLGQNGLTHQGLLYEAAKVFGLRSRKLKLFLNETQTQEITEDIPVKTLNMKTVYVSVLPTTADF
Chain of UniProt Q9Y4C1 (Q9Y4C1 whole entry, looked up): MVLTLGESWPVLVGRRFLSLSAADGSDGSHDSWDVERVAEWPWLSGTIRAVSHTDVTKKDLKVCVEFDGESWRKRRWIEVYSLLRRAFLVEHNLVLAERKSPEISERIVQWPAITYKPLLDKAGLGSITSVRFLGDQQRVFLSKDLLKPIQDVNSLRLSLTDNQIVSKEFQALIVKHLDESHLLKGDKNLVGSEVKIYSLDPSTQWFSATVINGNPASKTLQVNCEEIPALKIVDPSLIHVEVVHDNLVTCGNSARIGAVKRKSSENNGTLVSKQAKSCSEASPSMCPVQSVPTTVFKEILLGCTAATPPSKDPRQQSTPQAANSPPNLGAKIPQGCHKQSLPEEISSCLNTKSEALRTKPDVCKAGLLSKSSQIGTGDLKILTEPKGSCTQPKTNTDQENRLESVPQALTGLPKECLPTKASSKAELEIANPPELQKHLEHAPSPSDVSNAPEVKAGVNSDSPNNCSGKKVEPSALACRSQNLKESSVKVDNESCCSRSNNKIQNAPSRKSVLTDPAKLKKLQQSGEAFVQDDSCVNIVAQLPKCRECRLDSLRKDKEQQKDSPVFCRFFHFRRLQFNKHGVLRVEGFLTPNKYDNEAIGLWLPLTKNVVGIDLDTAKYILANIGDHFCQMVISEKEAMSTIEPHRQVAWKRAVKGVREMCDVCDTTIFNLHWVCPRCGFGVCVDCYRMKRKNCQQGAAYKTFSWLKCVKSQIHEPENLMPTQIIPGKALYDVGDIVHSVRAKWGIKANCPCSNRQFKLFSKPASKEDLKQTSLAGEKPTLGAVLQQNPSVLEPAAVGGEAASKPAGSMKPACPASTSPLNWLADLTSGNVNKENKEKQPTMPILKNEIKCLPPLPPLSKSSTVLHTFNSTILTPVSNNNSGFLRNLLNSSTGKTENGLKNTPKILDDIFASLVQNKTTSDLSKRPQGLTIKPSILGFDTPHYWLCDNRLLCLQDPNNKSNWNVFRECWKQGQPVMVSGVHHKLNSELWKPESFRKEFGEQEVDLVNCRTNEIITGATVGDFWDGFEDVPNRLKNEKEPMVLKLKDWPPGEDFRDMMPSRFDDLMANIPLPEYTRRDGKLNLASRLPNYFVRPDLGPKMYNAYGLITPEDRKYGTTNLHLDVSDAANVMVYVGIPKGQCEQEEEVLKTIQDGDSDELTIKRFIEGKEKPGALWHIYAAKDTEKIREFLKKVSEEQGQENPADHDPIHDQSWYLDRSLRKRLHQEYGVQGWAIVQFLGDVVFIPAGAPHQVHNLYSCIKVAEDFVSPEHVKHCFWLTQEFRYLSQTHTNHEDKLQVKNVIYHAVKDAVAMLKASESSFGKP
Chain of UniProt Q9H3R0 (Q9H3R0 whole entry): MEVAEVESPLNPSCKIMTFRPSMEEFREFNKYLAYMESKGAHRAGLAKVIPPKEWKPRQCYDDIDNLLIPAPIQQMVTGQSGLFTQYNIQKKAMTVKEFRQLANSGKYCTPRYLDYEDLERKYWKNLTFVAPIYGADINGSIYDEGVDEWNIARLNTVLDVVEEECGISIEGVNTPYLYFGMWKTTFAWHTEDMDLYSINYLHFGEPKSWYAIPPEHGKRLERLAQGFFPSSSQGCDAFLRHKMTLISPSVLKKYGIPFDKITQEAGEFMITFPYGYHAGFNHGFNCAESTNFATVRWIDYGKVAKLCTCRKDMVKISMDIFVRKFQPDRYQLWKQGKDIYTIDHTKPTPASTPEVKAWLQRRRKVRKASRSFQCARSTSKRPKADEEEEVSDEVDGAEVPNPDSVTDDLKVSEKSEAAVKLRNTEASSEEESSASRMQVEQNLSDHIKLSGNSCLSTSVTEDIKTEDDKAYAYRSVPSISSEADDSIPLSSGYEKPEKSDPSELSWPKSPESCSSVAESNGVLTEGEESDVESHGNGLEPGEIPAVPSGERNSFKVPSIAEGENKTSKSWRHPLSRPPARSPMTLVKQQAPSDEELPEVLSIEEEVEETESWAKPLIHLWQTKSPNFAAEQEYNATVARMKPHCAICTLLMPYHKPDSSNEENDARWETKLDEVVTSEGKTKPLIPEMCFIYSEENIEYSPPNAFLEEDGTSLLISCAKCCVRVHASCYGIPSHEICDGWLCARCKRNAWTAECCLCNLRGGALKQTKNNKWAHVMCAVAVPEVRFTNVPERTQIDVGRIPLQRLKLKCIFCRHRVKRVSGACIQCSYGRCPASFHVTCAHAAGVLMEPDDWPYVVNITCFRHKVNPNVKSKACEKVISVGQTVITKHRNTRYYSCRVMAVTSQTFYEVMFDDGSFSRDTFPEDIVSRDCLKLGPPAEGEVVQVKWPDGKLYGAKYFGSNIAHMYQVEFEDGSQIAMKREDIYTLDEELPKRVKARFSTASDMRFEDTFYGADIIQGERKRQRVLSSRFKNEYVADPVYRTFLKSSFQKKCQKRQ
Chain of UniProt P08238 (P08238 whole entry, looked up): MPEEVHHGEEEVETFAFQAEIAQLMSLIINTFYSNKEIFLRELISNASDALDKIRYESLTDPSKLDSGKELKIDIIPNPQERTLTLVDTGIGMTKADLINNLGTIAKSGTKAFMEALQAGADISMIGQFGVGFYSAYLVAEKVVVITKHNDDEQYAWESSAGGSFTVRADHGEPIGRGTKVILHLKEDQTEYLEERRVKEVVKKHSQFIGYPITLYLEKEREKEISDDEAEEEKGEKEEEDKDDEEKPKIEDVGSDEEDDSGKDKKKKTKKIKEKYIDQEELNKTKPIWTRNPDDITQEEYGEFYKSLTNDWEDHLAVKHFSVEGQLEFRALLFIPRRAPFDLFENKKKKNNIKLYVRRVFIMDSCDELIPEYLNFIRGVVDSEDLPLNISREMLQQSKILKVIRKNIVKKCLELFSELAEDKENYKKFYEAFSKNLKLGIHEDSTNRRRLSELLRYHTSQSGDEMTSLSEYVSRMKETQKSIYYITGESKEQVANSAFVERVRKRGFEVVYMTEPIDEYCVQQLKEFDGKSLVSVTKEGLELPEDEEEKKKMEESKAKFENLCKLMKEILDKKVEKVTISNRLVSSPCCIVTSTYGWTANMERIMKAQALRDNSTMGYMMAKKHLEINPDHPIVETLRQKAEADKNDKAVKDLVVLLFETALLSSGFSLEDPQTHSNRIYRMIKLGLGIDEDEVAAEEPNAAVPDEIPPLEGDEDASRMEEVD

Target	probe-labelled cysteine peptide fold change
IMPACT_Q9P2X3_195_STFQAHLAPVVCPK (UniProt Q9P2X3)	-0.422
KRT75_O95678_460_LLEGEECR<|>NEFH_P12036_411_LLEGEECR<|>KRT76_Q7RTS7_494_LLEGEECR<|>KRT74_Q86Y46_451_LLEGEECR<|>KRT73_Q8N1N4_443_LLEGEECR<|>KRT78_P02538_422_LLEGEECR<|>KRT6A_P13647_474_LLEGEECR<|>KRT6B_P35908_474_LLEGEECR<|>KRT5_P48668_479_LLEGEECR (UniProt P48668+P35908+P13647+Q86Y46+P02538+Q7RTS7+P12036+Q8N1N4+O95678)	1.25
HMOX2_P30519_265_CPFYAAEQDK (UniProt P30519)	-0.451
KPNA5_O15131_238_NAVWALSNLCR<|>KPNA6_O60684_238_NAVWALSNLCR<|>KPNA1_P52294_240_NAVWALSNLCR (UniProt P52294+O60684+O15131)	0.0157
HSPH1_Q92598_796_ELNNTCEPVVTQPKPK (UniProt Q92598)	0.108
IGF2R_P11717_1856_DGGVCLLSGTK (UniProt P11717)	-0.0968
ITGB2_P05107_472_CDTGYIGK (UniProt P05107)	0.101
KDM4C_Q9H3R0_14_MEVAEVESPLNPSCK (UniProt Q9H3R0)	0.236
HSP90AA1_P07900_597+598_LVTSPCCIVTSTYGWTANMER (UniProt P07900)	0.115
IFI16_Q16666_737_LTCFELAPK (UniProt Q16666)	-0.11
KPNA6_O60684_427_YLVSLGCIKPLCDLLTVMDSK (UniProt O60684)	-0.101
IL1RAP_Q9NPH3_332_SYVCHAR (UniProt Q9NPH3)	-0.0813
LANCL2_Q9NS86_248_CPLLYQWHR (UniProt Q9NS86)	-0.115
IKBKB_O14920_716_KSEELVAEAHNLCTLLENAIQDTVR (UniProt O14920)	0.0153
HNRNPLL_Q8WVV9_505_TLSGLLEWECKTDAVEALTALNHYQIR (UniProt Q8WVV9)	-0.0924
LDHD_Q86WU2_63_CEPPDAVVWPQNVEQVSR (UniProt Q86WU2)	-0.334
KPNB1_Q14974_392_DAAVMAFGCILEGPEPSQLK (UniProt Q14974)	0.132
IDH3A_P50213_331_IEAACFATIK (UniProt P50213)	0.303

Target	probe-labelled cysteine peptide fold change
KCTD12_Q96CX2_50_CTVVSVPDSLLWR (UniProt Q96CX2)	0.0972
HSD17B11_Q8NBQ5_215+217_TTCLCPNFVNTGFIK (UniProt Q8NBQ5)	0.115
KIDINS220_Q9ULH0_867_FLVTSATNGDVPCSDTTGIQEDADRR (UniProt Q9ULH0)	-0.0872
HNRNPU_Q00839_648_GNFTLPEVAECFDEITYVELQK (UniProt Q00839)	0.16
IQGAP1_P46940_57_RWMEACLGEDLPPTTELEEGLR (UniProt P46940)	0.00789
ILF2_Q12905_37_PFVPHIPFDFYLCEMAFPR (UniProt Q12905)	0.0684
LDLR_P01130_377+379_CQCEEGFQLDPHTK (UniProt P01130)	-0.198
HSP90AB1_P08238_412_CLELFSELAEDK (UniProt P08238)	0.16
HNRNPK_P61978_184+185_LFQECCPHSTDRVVLIGGKPDR (UniProt P61978)	-0.234
KDM3A_Q9Y4C1_467_AGVNSDSPNNCSGK (UniProt Q9Y4C1)	-0.0265
IPO4_Q8TEX9_726_AAHEALGQFCCALHK (UniProt Q8TEX9)	-0.0691
HSPA4L_O95757_540_CHAEHTPEEEIDHTGAK (UniProt O95757)	-0.0538
IPO4_Q8TEX9_726_KAAHEALGQFCCALHK (UniProt Q8TEX9)	-0.0458
IKZF1_Q13422_175+178_CHLCNYACR (UniProt Q13422)	-0.0534
IARS_P41252_400_LLVATTFTHSYPFCWR (UniProt P41252)	0.0125
LAP3_P28838_376_LILADALCYAHTFNPK (UniProt P28838)	0.0434
KPNB1_Q14974_765_ESCLEAYTGIVQGLKGDQENVHPDVMLVQPR (UniProt Q14974)	0.414
HSP90AA1_P07900_598_LVTSPCCIVTSTYGWTANMER (UniProt P07900)	-0.00946

Same assay, conditions: 50 µM; THP-1; incubation time: 4 h

Target	probe-labelled cysteine peptide fold change
IMPACT_Q9P2X3_195_STFQAHLAPVVCPK (UniProt Q9P2X3)	-1.61
KRT75_O95678_460_LLEGEECR<|>NEFH_P12036_411_LLEGEECR<|>KRT76_Q7RTS7_494_LLEGEECR<|>KRT74_Q86Y46_451_LLEGEECR<|>KRT73_Q8N1N4_443_LLEGEECR<|>KRT78_P02538_422_LLEGEECR<|>KRT6A_P13647_474_LLEGEECR<|>KRT6B_P35908_474_LLEGEECR<|>KRT5_P48668_479_LLEGEECR (UniProt P48668+P35908+P13647+Q86Y46+P02538+Q7RTS7+P12036+Q8N1N4+O95678)	0.392
HMOX2_P30519_265_CPFYAAEQDK (UniProt P30519)	-2.31
KPNA5_O15131_238_NAVWALSNLCR<|>KPNA6_O60684_238_NAVWALSNLCR<|>KPNA1_P52294_240_NAVWALSNLCR (UniProt P52294+O60684+O15131)	-0.339
HSPH1_Q92598_796_ELNNTCEPVVTQPKPK (UniProt Q92598)	-0.8
IGF2R_P11717_1856_DGGVCLLSGTK (UniProt P11717)	-0.169
ITGB2_P05107_472_CDTGYIGK (UniProt P05107)	-0.117
KDM4C_Q9H3R0_14_MEVAEVESPLNPSCK (UniProt Q9H3R0)	0.0354
HSP90AA1_P07900_597+598_LVTSPCCIVTSTYGWTANMER (UniProt P07900)	-0.354
IFI16_Q16666_737_LTCFELAPK (UniProt Q16666)	-0.0776
KPNA6_O60684_427_YLVSLGCIKPLCDLLTVMDSK (UniProt O60684)	-0.85
IL1RAP_Q9NPH3_332_SYVCHAR (UniProt Q9NPH3)	-0.034
LANCL2_Q9NS86_248_CPLLYQWHR (UniProt Q9NS86)	0.026
IKBKB_O14920_716_KSEELVAEAHNLCTLLENAIQDTVR (UniProt O14920)	-0.00819
HNRNPLL_Q8WVV9_505_TLSGLLEWECKTDAVEALTALNHYQIR (UniProt Q8WVV9)	-0.402
LDHD_Q86WU2_63_CEPPDAVVWPQNVEQVSR (UniProt Q86WU2)	0.36
KPNB1_Q14974_392_DAAVMAFGCILEGPEPSQLK (UniProt Q14974)	0.441
IDH3A_P50213_331_IEAACFATIK (UniProt P50213)	0.39

Target	probe-labelled cysteine peptide fold change
KCTD12_Q96CX2_50_CTVVSVPDSLLWR (UniProt Q96CX2)	-0.28
HSD17B11_Q8NBQ5_215+217_TTCLCPNFVNTGFIK (UniProt Q8NBQ5)	-0.449
KIDINS220_Q9ULH0_867_FLVTSATNGDVPCSDTTGIQEDADRR (UniProt Q9ULH0)	-0.0611
HNRNPU_Q00839_648_GNFTLPEVAECFDEITYVELQK (UniProt Q00839)	0.0148
IQGAP1_P46940_57_RWMEACLGEDLPPTTELEEGLR (UniProt P46940)	0.0214
ILF2_Q12905_37_PFVPHIPFDFYLCEMAFPR (UniProt Q12905)	0.31
LDLR_P01130_377+379_CQCEEGFQLDPHTK (UniProt P01130)	0.243
HSP90AB1_P08238_412_CLELFSELAEDK (UniProt P08238)	0.151
HNRNPK_P61978_184+185_LFQECCPHSTDRVVLIGGKPDR (UniProt P61978)	-1.28
KDM3A_Q9Y4C1_467_AGVNSDSPNNCSGK (UniProt Q9Y4C1)	0.0124
IPO4_Q8TEX9_726_AAHEALGQFCCALHK (UniProt Q8TEX9)	-0.471
HSPA4L_O95757_540_CHAEHTPEEEIDHTGAK (UniProt O95757)	-0.483
IPO4_Q8TEX9_726_KAAHEALGQFCCALHK (UniProt Q8TEX9)	-0.126
IKZF1_Q13422_175+178_CHLCNYACR (UniProt Q13422)	-0.482
IARS_P41252_400_LLVATTFTHSYPFCWR (UniProt P41252)	0.177
LAP3_P28838_376_LILADALCYAHTFNPK (UniProt P28838)	0.0196
KPNB1_Q14974_765_ESCLEAYTGIVQGLKGDQENVHPDVMLVQPR (UniProt Q14974)	-0.185
HSP90AA1_P07900_598_LVTSPCCIVTSTYGWTANMER (UniProt P07900)	0.102
